Source: PubChem BioAssay AID588814 (The Scripps Research Institute Molecular Screening Center, 2011)
About 1,200 (0.33%) of roughly 360,000 compounds were called active. Shown is part of a subset that was picked to be rich in actives. A number with no mark means an inactive call.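 Rule for the calls: active = activation above the run's mean compound activation plus 3 SD (cut at about 16% in these data); inactive = the rest.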

target: Muscarinic acetylcholine receptor M1 (Homo sapiens) (UniProt P11229); assay: CHRM1 activation via calcium signal – Fluo-8 calcium fluorescence, CHO-K1 cells, HTS, primary screen (AID 588814); conditions: CHO-K1 hM1, Fluo-8 calcium fluorescence, agonist mode; at 3 µM; active compounds read high; 0% DMSO, 100% acetylcholine EC100;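 note: peak over basal fluorescence ratio within a 140 s kinetic read after compound addition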
Sequence (P11229 whole entry, looked up): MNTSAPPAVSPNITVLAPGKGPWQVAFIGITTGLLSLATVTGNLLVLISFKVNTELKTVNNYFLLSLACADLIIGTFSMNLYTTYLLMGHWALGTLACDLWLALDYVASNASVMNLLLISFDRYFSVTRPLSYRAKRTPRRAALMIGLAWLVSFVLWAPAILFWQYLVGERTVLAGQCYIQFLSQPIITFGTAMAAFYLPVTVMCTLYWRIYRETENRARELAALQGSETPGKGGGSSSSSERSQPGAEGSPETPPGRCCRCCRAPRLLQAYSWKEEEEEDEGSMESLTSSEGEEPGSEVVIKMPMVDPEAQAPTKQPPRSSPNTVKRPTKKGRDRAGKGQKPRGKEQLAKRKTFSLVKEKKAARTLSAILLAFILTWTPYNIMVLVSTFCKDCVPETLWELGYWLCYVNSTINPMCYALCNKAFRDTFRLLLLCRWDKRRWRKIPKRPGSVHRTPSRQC

SMILES	activation
COc1cccc(CNCCc2c[nH]c3ccccc23)c1OCc1ccccc1F	16.5% (active)
COc1ccc(C(=O)NC(=O)CSc2nnc(-c3ccco3)n2-c2ccccc2)cc1	-3.2%
CC(C)C[C@H]1CN=C(Nc2ccccc2)N1CC1CCCCC1	-8.04%
CCN(CC)C(=O)C1=C(C)N(Cc2ccc(OC)cc2)C(=O)C(CC(=O)NCCCCc2ccccc2)C1 (configuration not stated)	23.1% (active)
Cc1nc([N+](=O)[O-])c(NCCCO)n1Cc1ccccc1	-5.22%
Cc1occc1-c1nnc(SCC(=O)NC2(C#N)CCCC2)n1C	-1.84%
CC(C)N(C(=O)Cn1cc(SCC(=O)N2CCCC2)c2ccccc21)C(C)C	-6.14%
c1ccc2c(c1)OCC(CNc1ncnc3nc[nH]c13)O2 (configuration not stated)	134% (active)
Cc1cc(Br)cn2c(Cc3ccsc3)c(-c3ccc(C#N)cc3)nc12	-1.39%
COc1ccc(C2(C)NC(=O)N(CC(=O)c3ccc4c(c3)OCO4)C2=O)cc1 (configuration not stated)	10.2%
COC(=O)c1cc(NS(=O)(=O)c2ccc3c(c2)c(=O)n(C)c(=O)n3C)cc(C(=O)OC)c1	-0.41%
CCN1/C(=C\c2ccc3ccccc3[n+]2CC)Sc2cc(C)ccc21	26.1% (active)
CCOc1ccc(NC(=O)CC(Cc2ccc(Cl)cc2)C(=O)O)cc1 (configuration not stated)	-7.97%
COc1ccc(CCC(=O)OCC(=O)Nc2ccc(C)c(S(=O)(=O)N(C)C)c2)cc1	-1.39%
CCCc1nc2c(c(=O)c3ccccc3n2C)c(=O)n1C1CCCCCC1	55.4% (active)
Cc1cc(C)c(S(=O)(=O)N2CCC(C(=O)OCc3c(C)noc3C)CC2)c(C)c1	-3.3%
Cn1nc(C(F)(F)F)c2cc(NC(=O)OCC(C)(C)C)sc21	-6.85%
Cc1ccc(NS(=O)(=O)c2ccc3c(c2)NC(=O)CO3)cc1	2.14%
COc1ccc(C(=O)/C=C/Nc2ccccn2)cc1	55% (active)

SMILES	activation
COc1ccc(CCNC(=O)/C(C#N)=C2\N=C(NC(=O)c3cccs3)c3ccccc32)cc1	0.74%
FC(F)Oc1ccccc1C1CC(c2ccc(Br)s2)Nc2ncnn21 (configuration not stated)	0.72%
N#C/C(=C/c1ccc(N2CCCCC2)o1)C(=O)NCCc1c[nH]c2ccccc12	28.4% (active)
Cc1ccc(NC2=C(Cl)C(=O)OC2OC(=O)c2ccccc2C)cc1 (configuration not stated)	-9.26%
COc1ccc(OC)c(NC(=O)c2cc(-c3cc(F)ccc3OCC3CCCO3)n[nH]2)c1 (configuration not stated)	-6.22%
CCCOc1ccc(F)cc1-c1cc(C(=O)NCc2ccc(F)cc2)[nH]n1	-7.18%
CCOC(=O)C1CCCN(C(=O)c2cccc3ccccc23)CC1 (configuration not stated)	-0.09%
Cc1ccc(S(=O)(=O)NCc2nc3ccccc3c(=O)n2N)cc1	-0.65%
Cc1nn(-c2ccccc2)c(NC(=O)c2cccs2)c(-c2ccc(Cl)cc2)c1=O	-7.73%
C[C@]12CCC(=O)C=C1C=CC1C2CC[C@@]2(C)C1CC[C@@]21CCC(=O)O1 (some centres not stated)	-6.36%
CCOC1=C2[C@@H](CN(S(=O)(=O)c3ccc(C)cc3)[C@H]2c2ccccc2F)[C@H]2C(=O)N(Cc3ccccc3)C(=O)[C@H]2C1	-5.09%
COc1ccc(-n2c(-c3ccc(Cl)cc3)n[nH]c2=S)c(OC)c1	-4.14%
CCOc1ccc(C(=O)NC(C(=O)NCc2ccccn2)C(C)C)cc1 (configuration not stated)	-5.01%
O=C(Cn1cnc2ccccc2c1=O)NCC1COc2ccccc2O1 (configuration not stated)	-0.06%
COc1ccc(CCCc2nnc(SCc3nc4ccccc4c(=O)[nH]3)n2C)cc1	-15.5%
O=C1CCN(CCCc2ccccc2)CCN1CCO	-5.68%
O=C(NC(c1ccc(-c2ccccc2)cc1)c1cnccn1)C1CCN(CCOc2ccc(Cl)cc2Cl)CC1 (configuration not stated)	-1.39%
CC(=O)NC(=S)NNC(=O)c1ccc(Br)cc1	-8.87%
NS(=O)(=O)c1ccc(NC(=O)COC(=O)c2c3c(nc4ccccc24)/C(=C\c2ccc4c(c2)OCO4)CCC3)cc1	62.8% (active)

SMILES	activation
CC(C)(C)NC(=O)NC(=O)CN1CCC(Cc2ccccc2)CC1	-13.3%
CC(C)(C)OC(=O)N/N=C/c1cn(-c2ccccc2)nc1-c1cccnc1	24% (active)
CN1C=CC=C/C1=C1\SC(=S)N(Cc2ccccc2)C1=O	-13.4%
COc1ccc(C(c2nnnn2C2CCCC2)N2CCN(C/C=C/c3ccccc3)CC2)cc1 (configuration not stated)	-7.67%
Cc1cc(O)ccc1-c1cc(C(=O)NCc2cc(C(F)(F)F)cc(C(F)(F)F)c2)[nH]n1	16.9% (active)
CN(CCO)C(=O)c1nc[nH]c1C(=O)N(C)Cc1ccccc1	-4.9%
O=C1c2ccccc2NC(c2ccccn2)N1NS(=O)(=O)c1ccccc1 (configuration not stated)	0.48%
Nc1nc(SCC(=O)NNc2c(Cl)cc(Cl)cc2Cl)n[nH]1	-4.83%
CC(C)c1ccc(NC(=O)Cn2ncc3ccccc32)cc1	-2.42%
O=C(N/N=C1\CCSC1)c1cc(Cl)ccc1O	-0.13%
CCCCN1CC(COCc2ccccc2)OCCS1(=O)=O (configuration not stated)	-4.53%
Cc1ccc(NS(=O)(=O)c2cc3c(cc2Br)NC(=O)CO3)cc1C	21.6% (active)
COc1ccc(CCNC2=C(Cl)C(=O)N(Cc3ccccc3)C2=O)cc1OC	-3.94%
CCOC(=O)[C@H]1[C@H]2COc3cc(OC)ccc3[C@@H]2N2C(=O)N(c3ccc(Br)cc3)C(=O)[C@@]12C	-5.08%
CC(C[N+](C)(C)C)OC(N)=O (configuration not stated)	87.5% (active)
Cc1cccc(NC(=S)NCCc2ccc(Cl)cc2)c1C	-5.48%
COc1ccc(Nc2nc(N)nc(CSC(=S)N3CCC(C)CC3)n2)cc1	-4.28%
O=C1NCCn2nc3ccccc3c21	-2.22%
CCC(=O)c1ccc(OCC(=O)OCC(=O)N2CCc3ccccc3C2)cc1	-1.8%
